Rows were chosen to be rich in hits. Some 7.5% of all compounds tested hit in one or more screens of this group.
NPC1 promoter act: activates the NPC1 promoter; Huh7 NPC1 promoter luciferase reporter, 24 h; AID 485313; Potency, µM (top dose mostly 9.22 µM), actives largely listed as activators; 320,000 tested, 2.4% active; note: nearly all actives have a fitted effect of over 60% in size
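Readout is luciferase luminescence, reflecting NPC1 promoter activation in stably transfected Huh7 cells after 24 h compound exposure at 37 °C in reduced-serum medium with 10% FBS.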
SMN2 splice enh: increases expression of the SMN2 splice variant; HEK293 SMN2-luciferase splicing reporter, luminescence, 30-36 h; Potency, µM (highest dose often 46.1 µM), usual class: activators; 210,000 tested, 2.8% active; note: nearly all actives have a fitted effect of over 55% in size
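qHTS luciferase splicing reporter: luminescence rises when SMN2 exon 7 is included in transfected HEK293 cells. Compound exposure lasted 30-36 h at 37C, with 4.5 mM final sodium butyrate as control, followed by a ONE-Glo read.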
Luc counter: Kinase-Glo luciferase inhibition (counter-screen) | Q27757 | Kinase-Glo luciferase, ATP luminescence, 8 min | Potency, µM (top dose mostly 38.3 µM), actives largely listed as inhibitors | 200,000 tested, 0.28% active; note: nearly all actives have a fitted effect of over 60% in size
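Compound is pinned into ATP-containing buffer (10 uM ATP, imidazole pH 7.2, 7 mM MgCl2). Kinase-Glo luciferase reagent is then added. Light output is recorded following an 8-min room-temperature incubation.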
ELG1 genotox: induces genotoxicity in HEK293T cells with luciferase-tagged ELG1; Potency, µM (top dose mostly 46 µM), actives largely listed as activators; HEK293T ELG1-luciferase reporter, luminescence, 16 h; 330,000 tested, 1.3% active; AID 504466; note: nearly all actives have a fitted effect of over 60% in size
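Cells (2,000/well) expressing the ELG1-luciferase fusion are dosed by pin tool and kept 16 hr at 37 °C, 5% CO2. Signal comes from ONE-Glo luciferase reagent after 30 min at room temperature.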
Rab9 promoter act: activates the Rab9 promoter; Huh7 Rab9 promoter-luciferase reporter, luminescence, 24 h; Potency, µM (titrated, usually from 9.22 µM), hits mostly activators; 320,000 tested, 2.8% active; note: nearly all actives have a fitted effect of over 60% in size
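Quantitative HTS format; Huh7 Rab9-luciferase reporter cells (1500/well) receive compound 2 h post-plating, incubate 24 h at 37 °C, then get luciferase reagent for 10 min before luminescence reading.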
FLuc counter: firefly luciferase modulation, counter-screen for miR-21 project. AID 588342. P08659. 360,000 tested, 6.9% active. Potency, µM (top dose mostly 57.5 µM), hits mostly inhibitors. purified FLuc, Km substrates, luminescence inhibition; note: nearly all actives have a fitted effect of over 55% in size
Target sequence (P08659 whole entry, looked up): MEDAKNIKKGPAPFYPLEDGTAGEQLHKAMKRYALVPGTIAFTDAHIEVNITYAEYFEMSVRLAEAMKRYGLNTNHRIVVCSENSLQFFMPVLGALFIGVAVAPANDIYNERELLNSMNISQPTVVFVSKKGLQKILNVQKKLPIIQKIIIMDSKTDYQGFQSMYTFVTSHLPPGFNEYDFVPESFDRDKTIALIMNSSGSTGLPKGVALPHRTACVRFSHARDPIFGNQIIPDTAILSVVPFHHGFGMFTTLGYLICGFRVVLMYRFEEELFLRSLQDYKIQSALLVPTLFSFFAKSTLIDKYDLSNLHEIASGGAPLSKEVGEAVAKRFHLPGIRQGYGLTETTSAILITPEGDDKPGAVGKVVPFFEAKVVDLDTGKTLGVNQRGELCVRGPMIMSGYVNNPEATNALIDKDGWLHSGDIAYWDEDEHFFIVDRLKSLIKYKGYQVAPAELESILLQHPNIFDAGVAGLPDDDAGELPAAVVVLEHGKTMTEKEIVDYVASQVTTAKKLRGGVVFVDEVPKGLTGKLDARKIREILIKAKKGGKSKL
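Purified P. pyralis luciferase (10nM final) with 10uM D-luciferin and 10uM ATP (Km levels) in 50mM Tris acetate pH 7.5, 10mM Mg acetate, 0.01% Tween-20, 0.05% BSA; qHTS 6-point titration, ~60 µM downward; luminescence read.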
Hits are given with their value; [ ] = remark or other dose. Calls come from the whole dose curve; as a rule, active = well fitted curve in the direction sought with a large enough effect; inconclusive = small, poorly fitted or top-dose-only effect, or another doubt; inactive = no such curve, though single readings can be large; an effect the other way counts as inactive or inconclusive.

How did CN(C)c1ccc(C#Cc2ccc3cc(CCO)oc(=O)c3c2)cc1 do in these assays?
NPC1 promoter act: 4µM; ELG1 genotox: inactive; Rab9 promoter act: inconclusive; FLuc counter: 1.3µM

How did Cn1cc([N+](=O)[O-])c(C(=O)Nc2ccc(C3CCCCC3)cc2)n1 do in these assays?
NPC1 promoter act: inactive; Luc counter: inactive; ELG1 genotox: inactive; Rab9 promoter act: inconclusive; FLuc counter: 11µM

What do the screens show for `CN(C)CCNC(=O)C(=O)C1C(=O)Nc2ccccc21` (centres undefined)?
NPC1 promoter act: inactive; SMN2 splice enh: inactive; Luc counter: inactive; ELG1 genotox: inactive; Rab9 promoter act: inactive; FLuc counter: inactive

How did COc1cc(NC(=O)c2ccccc2)cc(OC)c1 do in these assays?
NPC1 promoter act: 6.3µM; SMN2 splice enh: inconclusive; Luc counter: inactive; ELG1 genotox: inconclusive; Rab9 promoter act: inconclusive; FLuc counter: 19µM

What do the screens show for `C[N+](C)(N)Cc1nc(-c2ccc(Cl)cc2)no1`?
SMN2 splice enh: inactive[9.22 µM]; Luc counter: inactive[7.66 µM]

What do the screens show for `O=C(Cn1cnc2sc(-c3ccccc3)cc2c1=O)N1CCOCC1`?
NPC1 promoter act: inactive; SMN2 splice enh: inactive; Luc counter: inactive; ELG1 genotox: inactive; Rab9 promoter act: inactive; FLuc counter: inactive

Results for COc1ccc(S(=O)(=O)Nc2cccc(-c3ccc(N4CCOCC4)nn3)c2)cc1F ?
FLuc counter: 6.7µM

Results for CS(=O)(=O)c1ccc(C(=O)Nc2cc(S(C)(=O)=O)ccc2Cl)cc1 ?
NPC1 promoter act: inactive; ELG1 genotox: inactive; Rab9 promoter act: inactive; FLuc counter: inactive

How did CCOC(=O)SC1=N/C(=C\c2ccc(N(C)C)cc2)C(=O)S1 do in these assays?
NPC1 promoter act: inactive; SMN2 splice enh: inactive; Luc counter: inactive; ELG1 genotox: inactive; Rab9 promoter act: inactive; FLuc counter: 9.5µM

What do the screens show for `NC(=S)c1ccc[n+]([C@@H]2O[C@@H](COP(=O)([O-])OP(=O)(O)OC[C@H]3O[C@@H](n4cnc5c(N)ncnc54)[C@H](OP(=O)(O)O)[C@@H]3O)C(O)C2O)c1` (some centres undefined)?
NPC1 promoter act: inactive; Rab9 promoter act: inactive

Results for CC(C)(C)c1cccc(OCCCSc2ncccn2)c1 ?
NPC1 promoter act: inactive; SMN2 splice enh: inactive; Luc counter: inactive; ELG1 genotox: inactive; Rab9 promoter act: inactive; FLuc counter: inconclusive

How did COc1cc(OC)cc(C(=O)Nc2ccc(C(=O)Nc3ccccc3OC)cc2)c1 do in these assays?
ELG1 genotox: inactive

What do the screens show for `COc1cccc(N=Nc2ccc3ccccc3c2O)c1`?
NPC1 promoter act: inconclusive; ELG1 genotox: inconclusive; Rab9 promoter act: 4µM; FLuc counter: 0.34µM

How did COc1cccc(CNc2ncc(-c3ccc(Br)cc3)n2C)c1 do in these assays?
FLuc counter: inactive

What do the screens show for `COc1cc(/C=N/NC(=O)Cn2nnc3ccccc32)ccc1O`?
NPC1 promoter act: inactive; SMN2 splice enh: inactive; Luc counter: inactive; ELG1 genotox: inactive; Rab9 promoter act: inactive; FLuc counter: inactive

Results for Cc1ccc(NC(=O)N(C)c2ccccc2)cc1 ?
NPC1 promoter act: inactive; ELG1 genotox: inactive; Rab9 promoter act: inactive; FLuc counter: inconclusive

What do the screens show for `COc1cc(CNc2ccc(C)c(C)c2)cc(OC)c1OC`?
NPC1 promoter act: inactive; SMN2 splice enh: inactive; Luc counter: inactive; ELG1 genotox: inactive; Rab9 promoter act: inactive; FLuc counter: inactive

What do the screens show for `COc1ccc(C(=O)N/N=C/c2sc3ccccc3c2O)cc1`?
NPC1 promoter act: inactive; SMN2 splice enh: inactive; Luc counter: inactive; ELG1 genotox: inconclusive; Rab9 promoter act: inactive; FLuc counter: 13µM

How did CC(=O)Nc1ccc(-c2csc(N/N=C(/C)c3ccccc3)n2)cc1 do in these assays?
NPC1 promoter act: inactive; ELG1 genotox: inactive; Rab9 promoter act: inactive; FLuc counter: 21µM

Results for CCCC(=O)N(CCN1CCOCC1)c1nc2c(F)cc(F)cc2s1 ?
NPC1 promoter act: inactive; ELG1 genotox: inactive; Rab9 promoter act: inconclusive; FLuc counter: inactive

Results for O=C(N/N=C/c1c(F)c(F)c(F)c(F)c1F)c1cc(-c2ccccc2)nc2ccccc12 ?
NPC1 promoter act: inactive; ELG1 genotox: inactive; Rab9 promoter act: inactive; FLuc counter: inactive

What do the screens show for `CSc1ccccc1C(=O)N1CCC2(CC1)CC(=O)c1ccccc1O2`?
NPC1 promoter act: inactive; ELG1 genotox: inactive; Rab9 promoter act: inactive; FLuc counter: inactive

Results for CCC1(c2ccc(F)cc2)NC(=O)N(CC(=O)NCc2ccccc2Cl)C1=O (centres undefined) ?
NPC1 promoter act: inactive; ELG1 genotox: inactive; Rab9 promoter act: inactive[1.84 µM]; FLuc counter: inactive

How did COC(=O)c1sc(-c2ccc(Cl)cc2)cc1NC(=O)c1ccccc1C(=O)O do in these assays?
NPC1 promoter act: inactive; ELG1 genotox: inactive; Rab9 promoter act: inactive; FLuc counter: 21µM

How did CCC1CN(C(=O)N2CCC(C(=O)N3CCN(c4cc(C)ccc4C)CC3)CC2)c2ccccc2O1 (centres undefined) do in these assays?
FLuc counter: 1.9µM

Results for Cc1ccc2nc(/C(C#N)=C/c3cccc(Br)c3)[nH]c2c1 ?
SMN2 splice enh: inactive; FLuc counter: inconclusive

How did CC1CC(=O)Nc2ccccc2N1S(=O)(=O)c1cccc(Cl)c1 (centres undefined) do in these assays?
NPC1 promoter act: inactive; SMN2 splice enh: inactive; Luc counter: inactive; ELG1 genotox: inactive; Rab9 promoter act: inactive; FLuc counter: inactive

Results for CCCCOc1ccc(CSc2ncn[nH]2)cc1 ?
NPC1 promoter act: inconclusive; SMN2 splice enh: inactive; Luc counter: inactive; ELG1 genotox: inactive; Rab9 promoter act: inconclusive; FLuc counter: 7.57µM

Results for CCOC(=O)/C(=N/Nc1ccc(C)cc1)S(=O)(=O)c1ccc(Cl)cc1 ?
NPC1 promoter act: inconclusive; SMN2 splice enh: inactive; Luc counter: inactive; ELG1 genotox: inconclusive; Rab9 promoter act: inconclusive; FLuc counter: 17µM

Results for O=C(O)c1cccc(NC(=O)c2cccc(S(=O)(=O)N3CCc4ccccc43)c2)c1 ?
NPC1 promoter act: inactive; ELG1 genotox: inactive; Rab9 promoter act: inactive; FLuc counter: 21µM

What do the screens show for `CC(Oc1cccc(Cl)c1)C(=O)N(C)CC(=O)Nc1ccc(N2CCOCC2)cc1` (centres undefined)?
NPC1 promoter act: inactive; ELG1 genotox: inactive; Rab9 promoter act: inactive; FLuc counter: inactive

What do the screens show for `CS(=O)(=O)Nc1ccc(C2=NN(S(C)(=O)=O)C(c3ccc4c(c3)OCO4)C2)cc1` (centres undefined)?
NPC1 promoter act: 3.2µM; SMN2 splice enh: 11µM; Luc counter: inactive; ELG1 genotox: inconclusive; Rab9 promoter act: 2.5µM; FLuc counter: 9.5µM

How did Cc1nc(Nc2ccc3c(c2)OCO3)c2oc3ccccc3c2n1 do in these assays?
NPC1 promoter act: inactive; SMN2 splice enh: inactive; Luc counter: inactive; ELG1 genotox: inactive; Rab9 promoter act: inactive; FLuc counter: 30µM

What do the screens show for `Cc1ccc(S(=O)(=O)NCc2ccccc2)cc1C(=O)N(C)Cc1ccc(F)cc1`?
NPC1 promoter act: inactive; ELG1 genotox: inactive; Rab9 promoter act: inactive; FLuc counter: inactive
